3CLpro inhibitor: SARS-CoV 3CLpro protease inhibitors, primary screen, biochemical, quenched FRET. 290,000 compounds, 0.14% hits. recombinant SARS-CoV 3CLpro, quenched FRET peptide cleavage. inhibition, % at 6 µM; in the data active means inhibition above about 12%
BoNT-F LC inh: BoNT/F light chain protease inhibitors, primary screen, biochemical, flow cytometry, MLPCN library. Botulinum neurotoxin type F light chain protease (Clostridium botulinum). Multiplex microsphere protease cleavage assay. inhibition, % at 10 µM. 360,000 compounds, 0.22% hits. AID 588497, 2011; in the data active means inhibition above about 35%, passing the limit was not always enough; inconclusive means no clear call, values can overlap the other calls; further: plate controls were buffer without enzyme for full effect and enzyme alone for no effect
Anthrax LF prot: Bacillus anthracis LF protease inhibitors, primary screen, biochemical, multiplex microsphere, MLPCN library | Lethal factor (Bacillus anthracis), P15917 | 360,000 compounds, 0.12% hits | AID 588501, 2011 | multiplex microsphere protease cleavage assay | inhibition, % at 10 µM; further: plate controls were buffer without enzyme for full effect and enzyme alone for no effect
Target sequence (P15917 whole entry, looked up): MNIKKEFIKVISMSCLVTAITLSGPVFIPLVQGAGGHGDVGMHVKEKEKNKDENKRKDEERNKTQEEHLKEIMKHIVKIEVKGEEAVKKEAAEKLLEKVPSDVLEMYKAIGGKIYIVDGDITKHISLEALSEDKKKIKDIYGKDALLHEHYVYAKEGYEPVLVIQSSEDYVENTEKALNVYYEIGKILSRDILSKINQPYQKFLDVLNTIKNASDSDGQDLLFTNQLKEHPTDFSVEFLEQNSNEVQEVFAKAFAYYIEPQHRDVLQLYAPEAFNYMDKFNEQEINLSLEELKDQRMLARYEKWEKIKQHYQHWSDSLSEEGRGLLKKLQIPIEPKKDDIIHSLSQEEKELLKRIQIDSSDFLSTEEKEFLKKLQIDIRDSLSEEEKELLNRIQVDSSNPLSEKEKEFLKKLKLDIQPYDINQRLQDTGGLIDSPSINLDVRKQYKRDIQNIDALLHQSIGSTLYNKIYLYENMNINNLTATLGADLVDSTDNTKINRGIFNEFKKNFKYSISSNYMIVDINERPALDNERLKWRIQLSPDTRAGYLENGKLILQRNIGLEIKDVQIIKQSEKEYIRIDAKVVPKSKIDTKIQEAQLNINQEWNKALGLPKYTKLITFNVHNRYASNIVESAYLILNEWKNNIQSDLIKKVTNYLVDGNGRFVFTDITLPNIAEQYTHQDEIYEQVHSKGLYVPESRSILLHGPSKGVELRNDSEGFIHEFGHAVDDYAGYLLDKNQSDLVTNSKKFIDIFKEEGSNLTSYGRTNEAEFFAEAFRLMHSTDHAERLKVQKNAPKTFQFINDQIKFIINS
CCHF vOTU inh: CCHFV vOTU protease inhibitors, primary screen, biochemical, Pep-AMC substrate, fluorescence; inhibition, % at 11.5 µM; 370,000 compounds, 0.55% hits; AID 651958, 2012; Crimean-Congo hemorrhagic fever virus L polyprotein viral ovarian tumor (vOTU) protease …; in the data active means inhibition above about 30%; further: 0% = vehicle wells with enzyme and 100% = no enzyme wells
BoNT A protease: BoNT/A light chain protease inhibitors, primary screen, biochemical, flow cytometry, MLPCN library. multiplex microsphere protease substrate cleavage. Botulinum neurotoxin type A light chain protease (Clostridium botulinum A str. ATCC 3502). AID 588499, 2011. inhibition, % at 10 µM. 360,000 compounds, 0.17% hits; further: plate controls were buffer without enzyme for full effect and enzyme alone for no effect
Bead autofluor: flagged as autofluorescent in microsphere protease counterscreen; compound autofluorescence counterscreen, microsphere flow cytometry; hits give high values; fluorescence intensity (no concentration beside the values); 360,000 compounds, 3.1% hits; AID 624483; in the data active means fluorescence intensity above about 16000; inconclusive means no clear call, values can overlap the other calls
The depositor's hits bear a star; u = inconclusive; x = no result shown. Compounds with a hit are over-represented: about 3.9% of the library has one in this group of screens. Unless noted, no stated cut-off is given here; in the data, active means inhibition above about 30%; inconclusive means no clear call, values can overlap the other calls; inactive means below that.

SMILES | 3CLpro inhibitor | BoNT-F LC inh | Anthrax LF prot | CCHF vOTU inh | BoNT A protease | Bead autofluor
CCN(CC)C(c1ccc(F)cc1)c1nnnn1C1CCCCC1 (stereo not given) | -1 | 4 | -1 | 10 | 2 | 21991*
Cc1ccc(S(=O)(=O)NCCN=C(CN2CCCC2)NS(=O)(=O)c2ccc(C)cc2)cc1 | 2 | -5 | -8 | 0 | u | 24857*
CCOCCCn1c(=S)[nH]c2cc(C(=O)N3CCOCC3)ccc2c1=O | 1 | -5 | 1 | 1 | -2 | 17022*
COc1ccc(S(=O)(=O)N2CCN(C(=O)c3ccc(NC(C)=O)cc3)CC2)cc1 | x | -1 | 5 | 13 | -1 | 4119
O=S(=O)(c1ccc(Br)s1)N1CCC(c2nc3ccccc3o2)CC1 | x | x | x | -4 | x | x
O=C(OCn1ncc(Cl)c(Cl)c1=O)c1cccc(C(F)(F)F)c1 | -1 | 1 | -2 | x | 1 | 22357*
COC(=O)c1ccc2nc(-c3ccc(C)cc3)c(Cc3ccccc3OC)n2c1 | x | 14 | 23 | 7 | 11 | 6333
COc1ccc(-c2c(C)nn(-c3ccccc3)c2N)cc1 | -3 | 5 | -1 | 2 | u | 20023*
Nn1c(SCC(=O)Nc2ccccc2F)nc2ccccc2c1=O | -9 | -2 | 0 | -13 | u | 16496*
COc1ccccc1-c1ccc(NC2CCCCC2)nn1 | 0 | -2 | 7 | 3 | 3 | 23544*
CCCc1cc(C(=O)Cc2ccc(C(=O)OCC)o2)c(O)cc1O | 3 | 3 | -1 | 20 | 1 | 4467
Cn1c(=O)cc(OCCCC(=O)N2CCC3(CC2)OCCO3)c2ccccc21 | 2 | -11 | -7 | -11 | -2 | 4019
Cc1ccc(S(=O)(=O)Nc2ccc3c(c2)nc2n3CCN(Cc3ccccc3)C2)cc1 | 1 | -4 | 3 | -4 | 6 | 18646*
CC(=O)N1[C@@H](CO)[C@@H](c2ccc(-c3cccc(F)c3)cc2)[C@@H]1CNCC1CCC1 | x | x | x | -3 | x | x
COC(=O)[C@H](CC(C)C)NC(=O)Cn1cnc2c(OCc3ccccc3)ncnc21 | x | 2 | 1 | 0 | 0 | 3874
COc1ccc(/C=C/C(=O)c2ccncc2)c2ccccc12 | 1 | 6 | 21 | 29 | 45* | 2665
O=[N+]([O-])/C=C/c1cn(Cc2ccc(F)cc2)c2ccccc12 | 8 | 27 | 31* | 2 | 38* | 6767
Cc1cc(S(=O)(=O)NCC(C)C)ccc1OCC(=O)N1CCOCC1 | -1 | u | 6 | 3 | 2 | 3940
CN(c1ccc(C(=O)NCCc2ccccc2)cc1)S(C)(=O)=O | 5 | 0 | 0 | -12 | 2 | 20035*
COCc1cc(C)nc(NCCc2ccccc2)c1C#N | -1 | 3 | -1 | -58 | 0 | 2631
CC(=O)c1cc(F)ccc1OCC(=O)Nc1ccc2c(c1)OCO2 | x | -5 | -1 | -3 | 0 | 3618
O=C(NCc1cc(C(F)(F)F)cc(C(F)(F)F)c1)C1CC(c2c(Cl)cccc2Cl)=NO1 (stereo not given) | 6 | -6 | -2 | 17 | 1 | 3970
NC(=O)Cn1nnc(-c2ccc(C(F)(F)F)cc2)n1 | -1 | -10 | -2 | -2 | u | 21710*
Cc1ccc(NC(=O)c2ncn(CC(=O)N3CCN(c4ccccn4)CC3)n2)cc1C | x | -3 | 7 | -5 | 0 | 3841
O=C(NCc1ccccn1)c1cc2cc(Br)ccc2oc1=O | 5 | -10 | -2 | x | -6 | 25730*
S=C(NN=C(C1CC1)C1CC1)Nc1ccccc1 | 0 | -5 | -3 | 0 | -2 | 17259*
CCc1nc2c(OCC(=O)c3ccc(Cl)cc3Cl)cccn2c1N(C)C(=O)COc1ccccc1 | x | -4 | -9 | 15 | 0 | 4051
O=C(N/N=C/c1cccc(O)c1)c1ccc(NC(=O)C2CCCCC2)cc1 | 2 | -2 | 3 | 19 | -1 | 6725
CN1CCN(S(=O)(=O)c2ccc(NC(=O)C(C)(C)C)cc2)CC1 | -3 | 3 | -1 | -4 | u | 22681*
Cc1cc(C(C)(C)C)cc(S(=O)(=O)Nc2ccc(O)c(C(=O)O)c2)c1C | 0 | 3 | 0 | 6 | u | 20140*
